# Source: PubChem BioAssay
# COUP-TFII inh = blocks human COUP-TFII nuclear receptor; inhibition, % at 8.6 µM; AID 686940; HEK293T NGFI-A luciferase reporter, luminescence; hit rate 0.7% among 370,000;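 active = inhibition above a per-plate cutoff, mean inhibition of test wells between control levels plus 3 SD, cut at about 38% in these data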;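 note: cells cotransfected with COUP-TFII expression vector driving the NGFI-A reporter; 0% = median of COUP-TF2 test wells and 100% = reporter-only cells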
# NR5A2 inv ag = inverse agonists of human LRH-1 (NR5A2) | hit rate 0.13% among 360,000 | O00482 | HEK293T StAR-luciferase reporter, LRH-1 transfected, 24 h | inhibition, % at 3.6 µM;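 active = inhibition above the mean inhibition of all tested compounds plus 3 SD, cut at about 73% in these data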;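 note: 0% = DMSO wells and 100% = reporter-only cells lacking LRH-1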
# SRC3 inh = human NCOA3 inhibition; Q9Y6Q9; HEK293 GAL4-SRC3 luciferase reporter, luminescence; inhibition, % at 3.6 µM; hit rate 0.17% among 360,000; AID 588352;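 active = inhibition above a per-campaign cutoff, the mean of all compounds plus 3 SD, cut at about 60% in these data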;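 note: 0% = DMSO-treated cells and 100% = gossypol-treated cells at 36 µM; higher means less SRC3-driven luciferase light from the GAL4 reporter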
# Target sequence (Q9Y6Q9 whole entry, looked up, the tested form may be a part): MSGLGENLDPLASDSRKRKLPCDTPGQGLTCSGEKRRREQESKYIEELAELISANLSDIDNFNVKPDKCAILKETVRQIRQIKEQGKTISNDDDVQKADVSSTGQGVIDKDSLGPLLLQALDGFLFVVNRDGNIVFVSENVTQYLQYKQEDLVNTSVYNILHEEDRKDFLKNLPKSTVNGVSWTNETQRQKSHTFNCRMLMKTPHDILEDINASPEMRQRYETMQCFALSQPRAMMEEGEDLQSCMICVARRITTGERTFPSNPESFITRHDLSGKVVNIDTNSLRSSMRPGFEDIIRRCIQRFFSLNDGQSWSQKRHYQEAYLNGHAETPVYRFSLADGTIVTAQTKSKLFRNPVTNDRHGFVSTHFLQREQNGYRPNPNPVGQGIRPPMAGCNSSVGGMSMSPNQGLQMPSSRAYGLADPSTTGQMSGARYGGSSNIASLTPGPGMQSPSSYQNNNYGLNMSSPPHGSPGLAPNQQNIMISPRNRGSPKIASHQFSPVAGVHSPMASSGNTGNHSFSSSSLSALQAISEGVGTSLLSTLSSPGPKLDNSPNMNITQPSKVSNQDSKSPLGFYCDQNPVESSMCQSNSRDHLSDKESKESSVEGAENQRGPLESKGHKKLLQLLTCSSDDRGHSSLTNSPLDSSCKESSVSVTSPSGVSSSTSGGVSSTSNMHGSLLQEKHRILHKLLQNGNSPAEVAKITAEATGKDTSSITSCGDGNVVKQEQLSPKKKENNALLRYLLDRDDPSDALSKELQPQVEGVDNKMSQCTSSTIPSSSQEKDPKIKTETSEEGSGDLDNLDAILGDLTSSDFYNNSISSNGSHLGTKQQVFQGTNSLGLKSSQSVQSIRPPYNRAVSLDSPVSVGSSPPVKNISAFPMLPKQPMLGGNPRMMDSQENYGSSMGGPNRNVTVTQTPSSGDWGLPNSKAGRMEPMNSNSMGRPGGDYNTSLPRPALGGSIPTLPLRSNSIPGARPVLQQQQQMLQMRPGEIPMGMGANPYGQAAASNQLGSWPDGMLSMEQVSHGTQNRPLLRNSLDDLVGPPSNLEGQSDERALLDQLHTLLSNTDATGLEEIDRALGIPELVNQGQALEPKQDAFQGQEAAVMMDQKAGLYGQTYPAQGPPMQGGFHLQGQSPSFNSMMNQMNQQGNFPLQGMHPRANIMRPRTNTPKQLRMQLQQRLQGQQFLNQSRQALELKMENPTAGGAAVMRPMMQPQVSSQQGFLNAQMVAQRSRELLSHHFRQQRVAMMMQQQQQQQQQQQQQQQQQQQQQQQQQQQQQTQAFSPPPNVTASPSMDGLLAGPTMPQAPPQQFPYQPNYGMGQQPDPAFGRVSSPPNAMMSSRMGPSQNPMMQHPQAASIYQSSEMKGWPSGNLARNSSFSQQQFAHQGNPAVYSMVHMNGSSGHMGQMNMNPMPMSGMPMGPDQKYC
# GalR3 antag = antagonists of human GalR3 | O60755 | HEK293 GalR3-CNG cAMP membrane potential fluorescence; galR3 body fused to GalR1 C-terminus | inhibition, % at 3 µM | hit rate 0.44% among 360,000;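 active = inhibition above the screen-wide average plus 3 SD, cut at about 13% in these data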;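 note: forskolin and galanin both at EC90 stimulate the cells; cAMP rise reported by CNG channel membrane potential dye signal; 0% = forskolin plus galanin with DMSO and 100% = forskolin alone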
# NCOA1 inh = inhibitors of human steroid receptor coactivator 1 (SRC1); Q15788; HEK293 GAL4-SRC1 luciferase reporter, luminescence; inhibition, % at 3.6 µM; hit rate 0.12% among 360,000; AID 588354;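 active = inhibition above the campaign mean plus 3 SD, with each screening campaign given its own cutoff, cut at about 60% in these data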;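 note: 0% = DMSO treated cells and 100% = gossypol at 36 µM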
# SRC2 inh = inhibits human steroid receptor coactivator 2 | Q15596 | HEK293 GAL4-SRC2 luciferase reporter, luminescence | inhibition, % at 9 µM | hit rate 0.17% among 370,000 | AID 651957;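 active = inhibition above the mean inhibition of all tested compounds plus 3 SD, set per campaign, cut at about 52% in these data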;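 note: 0% = DMSO treated cells and 100% = cells given Gossypol at 36 µM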
# Numbers without * were called inactive; i = inactive; nt = not tested or not shown. An excerpt weighted towards active compounds, which were near 1.1% of everything screened.
SMILES,COUP-TFII inh,NR5A2 inv ag,SRC3 inh,GalR3 antag,NCOA1 inh,SRC2 inh
O=C1CCCN2N=C(SCC(=O)Nc3cccc(Cl)c3)SC2=N1,23,-5,3,-10,10,13
Cc1ccc(C2C(C#N)=C(N)Oc3cc4c(cc32)OCO4)cc1 (configuration not stated),1,13,-2,1,-10,-10
O=C(Nc1ccc(C(O)(C(F)(F)F)C(F)(F)F)cc1)c1ccc(F)cc1F,-39,nt,nt,nt,nt,nt
CC(C)(C)N(Cc1cn(Cc2ccccc2)nn1)S(=O)(=O)c1ccc(N2CCCCC2)cc1Br,-3,nt,nt,nt,nt,18
O=C1c2cccc3cc([N+](=O)[O-])cc(c23)C(=O)N1CCN1CCCC1,-102,76*,-52,-9,59,i
Cc1ccc(/C=C2/Sc3ccccc3N(CC(=O)NCC3CCCO3)C2=O)cc1 (configuration not stated),nt,-14,4,nt,8,nt
CCN(CC)c1ccc(/C=N/NC(=O)c2cccc(S(=O)(=O)Nc3ccccc3OC)c2)c(O)c1,-17,33,81*,1,73*,32
CCOC(=O)c1ccc(NC(=O)CSc2nnc(SCc3cccc4ccccc34)s2)cc1,-14,nt,nt,nt,nt,1
Clc1ccc(-n2c(SCc3cccc4ccccc34)nnc2-c2cccnc2)cc1,18,nt,nt,nt,nt,11
O=C(COc1cc(Cl)c(Cl)cc1Cl)Nc1cccc(O)c1,-31,-192,-105,-10,-95,-36
N#Cc1cc2c(nc1SC1CC(=O)N(c3ccccc3)C1=O)CCC2 (configuration not stated),nt,37,77*,nt,59,nt
CC(=O)c1cc(-c2ccccc2-c2ccccc2)c(=O)n2c1CCC2,28,nt,nt,nt,nt,-46
CCOc1ccc(N(CC(=O)Nc2ccccc2C)S(=O)(=O)c2c(C)[nH]c(=O)[nH]c2=O)cc1,-13,-10,-1,-2,-1,20
C=CC(=O)Nc1cccc(Nc2nc(N[C@H]3CC[C@H](N(C)C)CC3)nc3c2ncn3C(C)C)c1,nt,98*,87*,nt,88*,nt
CCN(CC)c1ccc(/C=N/NC(=O)c2cccc(S(=O)(=O)Nc3ccccc3OC)c2)cc1,-9,24,-6,-4,9,-5
S=C(c1ccc(-c2ccccc2)cc1)N1CCOCC1,34,6,35,-11,35,52*
Cc1ccc(OCCSCc2nc3ccccc3[nH]2)cc1,24,1,3,18*,6,18
Cn1c(COc2ccccc2O)[n+](C)c2ccccc21,0,20,-9,7,7,0
CCOC(=O)[C@]12CCCC=C1N(Cc1ccc(OC)cc1)C(=O)[C@@H]2CC(=O)N1CCN(C(=O)c2ccco2)CC1,4,nt,nt,nt,nt,3
COc1cc(/C=N/NC(=Nc2ccc(C)cc2)c2nc3ccccc3s2)ccc1O,28,-14,85*,-2,84*,25
CCN(CC)S(=O)(=O)c1cccc(C(=O)N/N=C(\C)c2ccc(O)cc2O)c1,2,-17,70*,1,-14,37
O=C(NNC(=S)NC(=O)c1ccccc1[N+](=O)[O-])c1ccccc1[N+](=O)[O-],-6,-20,5,-10,-11,-32
CC(=O)Nc1cccc(-c2cnc(N)c(C(=O)c3cccnc3)n2)c1,nt,75*,78*,nt,79*,nt
COC(=O)CCC/C=C1/SCC(NC(=O)c2ccccc2)C1=O (configuration not stated),9,2,13,13*,4,5
Cc1ccc(S(=O)(=O)NC(CC(C)C)C(=O)NCC(c2ccco2)N2CCCCC2)cc1 (configuration not stated),nt,38,72*,nt,65*,nt
SMILES,COUP-TFII inh,NR5A2 inv ag,SRC3 inh,GalR3 antag,NCOA1 inh,SRC2 inh
CCOc1ccc(NC(=O)c2ccc(NC(=O)c3ccc(CN4CCOCC4)cc3)cc2)cc1,30,8,5,-6,7,7
CCOC(=O)N1CCN(C(=O)C2CCCN(Cc3nc(-c4ccc(Cl)cc4)oc3C)C2)CC1 (configuration not stated),73*,42,3,82*,19,10
N/C(=N\OC(=O)c1ccc2ccccc2c1)c1ccncc1,-48,-181,-116,-1,-126,-56
CCOC(=O)c1c(C)nn(-c2ccc(NC(=O)c3c(C)noc3C)cc2)c1C,5,3,22,-9,20,54*
COc1ccc(S[C@]2(C(=O)N(C)C)CC(=O)N(c3ccccc3)[C@@H]2c2ccc(OC)cc2)cc1,9,nt,nt,nt,nt,8
COc1ccc(S(=O)(=O)Nc2ccc3c(c2)OCO3)cc1OC,-6,1,4,-7,-12,-14
Cc1c[nH]c2cccc(-c3cc4ccccc4o3)c12,-11,nt,nt,nt,nt,-25
N#CC(c1ccc(Cl)cc1)c1ccc2c(C(F)(F)F)cc(C(F)(F)F)nc2n1 (configuration not stated),58*,-2,76*,36*,66*,11
Cc1ccc(NC(=O)OC2CCC23CCCCC3)cc1 (configuration not stated),-14,nt,nt,nt,nt,-61
Cc1ccc(NC(=O)C2=C(c3ccccc3)S(=O)(=O)CCS2(=O)=O)cc1,20,56,-31,7,-60,74*
CC1CCC(C(C)C)C(OC(=O)Cn2c(-c3ccc(F)cc3)[n+](C)c3ccccc32)C1 (configuration not stated),25,67,67*,-9,40,36
CC(=O)NC(c1ccc(C(C)C)cc1)c1ccc2cccnc2c1O (configuration not stated),-25,90*,82*,-10,68*,35
O=C1C=CC(=O)N1Cc1ccccc1,61*,-11,-23,nt,0,-9
Cc1cc(C=C2C(=O)c3ccccc3C2=O)c(C)n1-c1ccccc1,0,-7,85*,-3,2,3
CCOC(=O)/C(=C/C=C1\Sc2cc(C)c(C)cc2N1CC)C(C)=O,21,-4,12,-1,3,23
O=C(Nc1ccc(OCc2ccccc2)cc1)c1cccnc1,-20,-2,-16,-2,-66,-49
COC(=O)C[C@H]1CC[C@@H]2[C@@H](COc3ccc(NC(=O)c4ccno4)cc3C(=O)N2C)O1,-6,nt,nt,nt,nt,19
Cc1ccc(S(=O)(=O)/C(=C/Cl)NC(=O)c2ccccc2)cc1,30,49,52,-5,15,61*
COc1ccc(C(=O)C(CN2CCOCC2)c2ccccc2)cc1 (configuration not stated),-20,19,50,-10,33,55*
COC(=O)[C@]12C[C@H](CC(=O)N3CCCCC3)C(=O)N(CCC3=CCCCC3)C1=C[C@H](C1CCCC1)O[C@@H]2C,-10,nt,nt,nt,nt,-7
CCOc1ccc(/C=C2\SC(=S)N(CCC(=O)O)C2=O)cc1,23,7,53,-4,32,70*
C=CCN1[C@H](C)COc2cccc(N3CCCC3)c2S1(=O)=O,-2,nt,nt,nt,nt,23
CC(=O)OC12CCCN(C1)/C(=C/c1cccnc1)C2 (configuration not stated),3,nt,nt,nt,nt,-8
NC(=O)c1cc2ccncc2c2ccccc12,37,42,65*,-9,82*,56*
